Experiment [1] can be described thus: compound effects on lung adenocarcinoma cell viability – A549, calcein-AM fluorescence, 48 h, basal, profiling panel (AID 1162). To be noted: higher = more signal.
Experiment [2] in a line: compound effects on differentiated 3T3-L1 adipocyte viability – cell-based, 3T3-L1 adipocytes, calcein-AM fluorescence, 48 h, basal, profiling panel (AID 1163). Conditions: 3T3-L1 adipocytes viability, higher = more signal.
A short description of experiment [3]: compound effects on hepatocellular carcinoma cell viability – HepG2, calcein-AM fluorescence, 48 h, basal, profiling panel (AID 1164). Conditions: higher = more signal.
Experiment [4] is described as follows: compound effects on multiple myeloma cell viability – MM1S, calcein-AM fluorescence, 48 h, basal, profiling panel (AID 1165).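 Further: viability of MM1S multiple myeloma cells under basal unstimulated conditions.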 To be noted: higher = more signal.
The nature of experiment [5]: calcein-AM signal in unstimulated myeloma cells – cell-based, calcein-AM fluorescence, 48 h, PK04 Diversity Set, profiling panel (AID 1166).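 Further: cells grown under basal conditions without added stimulus.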 To be noted: RPMI8226 myeloma viability, higher = more signal.
Experiment [6] is described as follows: JC-1 mitochondrial signal, unstimulated HepG2 cells – cell-based, JC-1 fluorescence, 24 h, 100 nL compound, profiling panel (AID 1167). To be noted: HepG2 mitochondrial potential, higher = more signal.
Experiment [7] in a line: JC-1 mitochondrial signal, unstimulated adipocytes – cell-based, JC-1 fluorescence, 3T3-L1 adipocytes, 24 h, 100 nL compound, profiling panel (AID 1168). To be noted: JC-1 mitochondrial fluorescence, higher = more signal, called active from +8 up or from −8 down.
The nature of experiment [8]: JC-1 mitochondrial signal, unstimulated myeloma cells – cell-based, JC-1 fluorescence, RPMI8226, 24 h, 100 nL compound, profiling panel (AID 1169). To be noted: JC-1 mitochondrial potential fluorescence, higher = more signal.
Experiment [9] can be described thus: JC-1 mitochondrial signal, unstimulated MM1S myeloma – cell-based, JC-1 fluorescence, 24 h, 100 nL compound, profiling panel (AID 1170). Conditions: MM1S mitochondrial potential, higher = more signal.
A short description of experiment [10]: resazurin metabolic signal in A549 cells – cell-based, resazurin fluorescence, 24 h, PK04 Diversity Set, profiling panel (AID 1171). Conditions: A549 viability, higher = more signal, called active from +8 up or from −8 down. In general terms: The colour change of resazurin is a common sign of viable cells or microbes.

Consider 13 compounds from PubChem BioAssay.

SMILES strings stand for the structures. Calls of active or inactive are those of the source.
Further: test concentration not given here.

On to `[N-]=[N+]=NCc1ccccc1[C@H]1OC(c2ccc(OCCCO)cc2)=N[C@@]1(Cc1ccccc1)C(=O)NCc1ccccc1`, for which the z-score in [1] was -0.649; in [2], 0.399; in [3], 0.71; in experiment [4], -2.04; in experiment [5], -3.49; in [6], 0.343. Besides, the z-score is 0.544 (inactive) in experiment [7], -1.35 in experiment [8], -0.765 in [9] and 0.789 (inactive) in [10].
With `COC(=O)[C@@]1(Cc2ccc(F)cc2)[C@H]2c3cc(C(=O)N4CCCC4)n(Cc4cc(C)n(C)n4)c3C[C@H]2CN1C(=O)c1ccccc1`, the z-score is -0.553 in [1]; -0.0099 in experiment [2]; 0.499 in [3]; -0.391 in [4]; -0.382 in [5]; 2.16 in [6]. Also, the z-score in experiment [7] is -1.13 (inactive); in experiment [8], -0.0438; in experiment [9], -0.461; in experiment [10], -0.156 (inactive).
As for `CC(C)OC(=O)C=C1C[C@@H](c2ccccc2C(F)(F)F)O[C@@H](c2ccccc2C(F)(F)F)O1`, the z-score in experiment [1] was -0.677; in experiment [2], -0.984; in [3] it was 0.761; in experiment [4], 0.737; in experiment [5], 0.217; in experiment [6], 0.752. Besides, the z-score in [7] was 0.341 (inactive); in experiment [8], 0.589; in experiment [9], -0.541; in experiment [10] it was 1.08 (inactive).
For the compound `CCCC=C(CCC)[C@@H](NC(=O)Oc1ccc(F)cc1)c1ccc(C(=O)OC)cc1`, the z-score in [1] was -1.33; in experiment [2], -0.609; in experiment [3] it was 0.0049; in experiment [4] it was -1.43; in experiment [5], -2.42; in experiment [6], 6.8. The z-score in experiment [7] is 0.261 (inactive); in experiment [8] it was -0.754; in experiment [9] it was -1.44; in experiment [10] it was 0.717 (inactive).
For the compound `COCCOC(=O)N1C(=O)[C@@]2(c3cc(C#CC4=CCCCC4)ccc31)[C@H](C(=O)Nc1nc3ccccc3s1)[C@H]1C(=O)O[C@H](c3ccccc3)[C@H](c3ccccc3)N1[C@@H]2c1ccccc1OCCO`, the z-score in experiment [1] was -0.812; in [2], 2.14; in experiment [3], -0.789; in [4] it was -1.59; in experiment [5] it was -2.27; in experiment [6] it was -2.7. Moreover, the z-score was -0.2 (inactive) in [7], -0.849 in [8], -1.29 in experiment [9] and 0.163 (inactive) in experiment [10].
On to `O=C(NCc1ccccc1)[C@@H]1c2ccccc2C(=O)N(CC23CC4CC(CC(C4)C2)C3)[C@H]1c1ccc(CO)cc1`, for which the z-score is 0.449 in experiment [1]; -0.475 in experiment [2]; 0.57 in [3]; -0.708 in experiment [4]; -0.896 in [5]; 0.362 in experiment [6]. Also, the z-score in experiment [7] is -0.924 (inactive); in [8], -0.136; in [9], -0.711; in experiment [10], -0.471 (inactive).
For the compound `CC(C)C[C@H]1NC(=O)[C@@]23C(=O)N[C@@H](Cc4ccccc4)C2[C@H](C)[C@@]2(C)O[C@H]2C3/C=C/C/C=C\CNC(=O)[C@H](Cc2ccccc2)NC1=O` (stereo not given in full), the z-score in [1] is -0.278; in [2], 0.733; in [3], -1.03; in experiment [4] it was -0.207; in experiment [5], -0.567; in experiment [6] it was 0.804. Moreover, the z-score in [7] is -0.172 (inactive); in experiment [8] it was -1.09; in experiment [9], 0.687; in experiment [10] it was 0.217 (inactive).
Regarding `CC(C)N1C(=O)c2ccccc2[C@](C)(C(=O)NCc2ccccc2)[C@@H]1c1ccc(CO)cc1`, the z-score in experiment [1] is 0.82; in experiment [2] it was 0.48; in [3] it was -0.699; in experiment [4], -0.656; in experiment [5], -0.0073; in [6], -0.265. Moreover, the z-score in experiment [7] is -0.426 (inactive); in [8], -0.833; in [9] it was -0.472; in [10], -0.0838 (inactive).
Take `CN(C)CCCC[C@@H]1NC(=O)[C@H]2C[C@@H](C(=O)NCCCCCNC(=O)CS)[C@@H](c3cccc(OCCO)c3)N2C1=O`: the z-score is 0.33 in experiment [1]; -0.0603 in [2]; 0.0814 in [3]; -0.649 in experiment [4]; -0.0199 in [5]; -0.246 in experiment [6]. Moreover, the z-score was -0.034 (inactive) in experiment [7], 0.0925 in [8], 0.0356 in experiment [9] and -0.0288 (inactive) in [10].
For the compound `O=C1O[C@H](c2ccccc2)[C@H](c2ccccc2)N2[C@H]1[C@@H](C(=O)Nc1nc3ccccc3s1)[C@]1(C(=O)Nc3ccc(C#CC4(O)CCCCCC4)cc31)[C@H]2c1ccc(OCCO)cc1`, the z-score in experiment [1] is -0.128; in experiment [2] it was 1.45; in [3], -0.318; in experiment [4], -1.89; in [5], -2; in experiment [6] it was -3.77. For the same compound, the z-score in experiment [7] is -0.727 (inactive); in experiment [8] it was -1.22; in experiment [9], -1.41; in [10], 0.634 (inactive).
With `COC(=O)c1c(CC[C@@H](CO)NC(=O)N2CCC[C@H]2Cn2cc(-c3ccccn3)nn2)oc(C(C)=O)c1C(=O)OC`, the z-score is -0.204 in [1]; 1 in experiment [2]; -1.02 in experiment [3]; 0.208 in [4]; 1.18 in experiment [5]; -0.443 in experiment [6]. Further, the z-score was -0.922 (inactive) in [7], 0.859 in experiment [8], -0.475 in [9] and 0.133 (inactive) in experiment [10].
As to `CCOC(=O)C[C@H]1[C@H](OC(=O)Cc2ccc3c(c2)OCO3)[C@@H](NC(=O)c2ccc3ccccc3c2)c2cc(OCCCO)ccc2N1C(=O)c1ccccc1`, the z-score in experiment [1] was 1.38; in experiment [2] it was -0.377; in experiment [3] it was 0.778; in experiment [4], -0.41; in [5] it was -0.377; in [6] it was 1.27. Further, the z-score in [7] was 1.14 (inactive); in experiment [8] it was 0.621; in [9], -0.334; in experiment [10], 0.859 (inactive).
For `COCCCNC(=O)C1N=C(c2ccc(OCCCO)cc2)N(c2ccccc2)O1` (stereo not given), the z-score in [1] is -0.201; in experiment [2], 0.829; in [3], -0.393; in experiment [4], 0.399; in experiment [5], 0.336; in experiment [6], -0.205. The z-score in experiment [7] is -0.183 (inactive); in experiment [8] it was -0.492; in experiment [9], -0.213; in [10], 0.938 (inactive).
